USP17 block: inhibitors of human USP17 deubiquitinase | purified USP17, Ub-rhodamine cleavage fluorescence, 3 h | actives 6.5% (n = 47,000) | AID 1645855 | A8MUK1 | inhibition, % at 50 µM
USP28 block: inhibitors of human USP28 deubiquitinase; Q96RU2; purified USP28, Ub-rhodamine cleavage fluorescence, 30 min; inhibition, % at 25 µM; actives 3% (n = 47,000); AID 1645857
USP30 block: human USP30 deubiquitinase inhibition | Q70CQ3 | actives 5.3% (n = 47,000) | inhibition, % at 25 µM | purified USP30, Ub-rhodamine cleavage fluorescence
* marks the source's active call; other numbers are inactive results; i = inactive; x = no result shown. Sampled rows, rich in hits. Any-hit rate of the full collection: about 11%. Cut-off read from the data, not from the text of the source: active = inhibition above about 30%; inactive = the rest.

SMILES	USP17 block	USP28 block	USP30 block
CC(C)n1ncc2c(C(=O)NCCc3ccc(F)cc3)cc(C3CC3)nc21	0	42*	-24
COc1cccc(-n2c(CNCc3cccnc3)nc3ccc([N+](=O)[O-])cc3c2=O)c1	36*	36*	68*
COc1ccc(NS(=O)(=O)c2ccc(N3CCCC3)c(NC(=O)/C=C/c3ccccc3)c2)cc1	36*	20	23
CCc1ccc(NC(=O)CSc2ccc(-c3ccncc3)nn2)cc1	5	2	-5
Cc1cccc(NC(=O)c2cn(CC(=O)NC3CCCC3)c3nc(C)ccc3c2=O)c1	48*	0	0
CC(=O)N1CCc2cc(S(=O)(=O)Nc3ccccc3C)ccc21	-5	-10	-17
COc1cccc(CCC(=O)NC2CCCc3ccccc32)c1OC (stereo not drawn)	0	-14	-15
C[C@]12CN(Cc3cccc4cccnc34)C[C@H]1NC(=O)c1ccccc1C2=O	18	0	-5
O=C(c1ccc2ncccc2c1)N1CCC2(C1)Nc1cccnc1NC2=NC1CCCC1 (stereo not drawn)	-159	-273	i
CCC(CC)C(=O)N1CCC2(CC1)COCCN(c1ncccn1)C2	9	4	26
C=C1C2=C(C(=O)N1OC)[C@H](O)[C@](C)(O)[C@H](CCCCC)O2	-29	-13	-60
N#Cc1ccc(S(=O)(=O)N2CCN(c3ncnc4cc(Cl)ccc34)CC2)cc1	22	21	29
CCC(C)(CC(=O)O)CC(=O)Nc1cccc(CO)c1 (stereo not drawn)	0	-3	4
O=C(NCCS(=O)(=O)N1CCN(c2ncccn2)CC1)c1ccc(F)c(F)c1	1	1	14
CC(C(=O)NCc1ccc2c(c1)OCO2)N1CCN(c2ccc(O)cc2)CC1 (stereo not drawn)	73*	30	23
CCc1ccc(N2CC(C(=O)OCc3cc(=O)oc4c(C)c(C)ccc34)CC2=O)cc1 (stereo not drawn)	31*	4	45*
Cc1cc(C(=O)N2CC(C(=O)Nc3cc(C(F)(F)F)ccc3Cl)C2)no1	41*	16	70*
COc1cc2c(cc1OC)-c1cc(Oc3ccc4cccnc4c3)nc(=O)n1CC2	49*	5	-38
NC(=O)c1cc(CC2CCCN(C(=O)c3ccccc3F)CC2)ncn1 (stereo not drawn)	9	8	17
CCCCNC(=O)CCCn1c(=O)c2ccccc2n(CC(=O)NCCC2=CCCCC2)c1=O	24	10	14
Cc1cc(C)n(-c2ccc(C(=O)Nc3cccc(Cl)c3C)nn2)n1	16	-8	1
c1ccc(CNc2nnc(-c3nc(C4CC4)no3)c3ccccc23)cc1	-6	x	x
Cc1ccc2oc(SCC(=O)Nc3ccc4c(c3)OCO4)nc2n1	1	3	-6
COCCn1cnc2c1c(=O)n(CC(=O)NCCc1ccc(Cl)cc1)c(=O)n2Cc1ccccc1	8	4	-6
Cc1ccc(C2CC(=O)c3cnc(NC(=O)C4CC4)nc3C2)cc1 (stereo not drawn)	-12	1	0
SMILES	USP17 block	USP28 block	USP30 block
CCc1ccc(NC(=O)CSc2[nH]c(=O)c(C(=O)O)cc2C#N)cc1	42*	48*	20
COc1ccc(/C=C/C(=O)Nc2ccc(OC)nc2)cc1	23	17	-45
O=C(Cn1c(=O)n(CC(=O)NC2CCCC2)c(=O)c2ccccc21)Nc1ccc(Br)cc1	38*	24	41*
COc1cccc(-c2cc(C(=O)NC3CNC(=O)C3)[nH]n2)c1 (stereo not drawn)	-1	15	0
CC(C)(C)c1cc2n(n1)CCN(S(=O)(=O)c1cc(F)cc(F)c1)C2	6	9	23
COc1cc(CN2CCN(Cc3c[nH]c4ccccc34)CC2)cc(OC)c1OC	-32	-33	-26
CCCC(O)CCCCCCCc1cc(O)cc(O)c1C(=O)OC(CCC)CCCCCCCc1cc(O)cc(O)c1 (stereo not drawn)	91*	26	20
COc1ccc(-c2nc3c(c(=O)c4ccccc4n3C)c(=O)n2CC(C)C)cc1	34*	12	28
COc1ccc(N2CCn3c(SCC(=O)Nc4ccccc4)nnc32)cc1	26	5	43*
COc1ccc(-c2cncc(-c3cc(NCc4ccc(Cl)cc4)nc(C)n3)c2)cc1	8	1	18
COc1ccc(-c2cc3nc([C@H](C)NC(=O)COc4cccc(F)c4)nn3cn2)cc1	17	-5	28
Cc1ccc(S(=O)(=O)N2CCCCC2C(=O)Nc2nc3ccc(S(C)(=O)=O)cc3s2)cc1 (stereo not drawn)	-19	8	-8
O=C1C(c2ccncc2)N(Cc2ccccc2)C(=O)CN1c1ccccc1 (stereo not drawn)	2	3	8

Screening data from PubChem BioAssay.
